Several values for one entry are separate records, joined by “and”; a condition that tells them apart may be missing. Identical values can stand only once. A number with no mark means an inactive call. How the calls were made is not given here.
What follows are molecules tested on Aerobactin synthetase IucA (Klebsiella pneumoniae hvKP1) (assay: Biochemical IucA enzyme inhibition primary screen of the Spectrum library (AID 1346200;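 further: 100% = wells without compound and 0% = wells lacking enzyme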)). Conditions: malachite green pyrophosphate, A620, at 8 µM, stronger effect = lower value.
`C=C1C(=O)OC2CC1C(OC(C)=O)C/C(C)=C/CC/C(C)=C/CC[C@]2(C)O` (stereo not given in full) was tested, and the activity remaining was 123%. `COc1ccccc1OCC(O)CO` (stereo not given) showed an activity remaining of 94.5%. `COC(=O)[C@@H]1OC(=O)C2OC23[C@@]1(C)CCC1[C@]2(C)C(C[C@H](O)[C@]13C)C(C)(C)[C@H](OC(C)=O)C[C@@H]2OC(C)=O` (stereo not given in full) was tested, and the activity remaining was 111%. Molecule `O=c1c(O)cc([C@H]2Oc3cc(O)cc(O)c3C[C@H]2O)cc2c([C@H]3Oc4cc(O)cc(O)c4C[C@@H]3O)cc(O)c(O)c12` has an activity remaining of 104%. With `CCc1ccc(CCOc2ccc(CC3SC(=O)NC3=O)cc2)nc1` (stereo not given) the activity remaining was 120%. `CCCCOc1cc(C(=O)NCCN(CC)CC)c2ccccc2n1` gave an activity remaining of 103%. `CC(C)C(C)/C=C/C(C)C1CCC2C3=CC=C4CC(O)CCC4(C)C3CCC21C` (stereo not given) gave an activity remaining of 111%. With `Nc1ncnc2c1ncn2C1O[C@H](COP(=O)(O)O)[C@@H](O)[C@H]1O` (stereo not given in full) the activity remaining was 98%. `CC(C)[N+]1(C)C2CC[C@@H]1CC(OC(=O)C(CO)c1ccccc1)C2` (stereo not given in full) was tested, and the activity remaining was 109%. Molecule `CNCC[C@@H](Oc1ccccc1)c1ccccc1` has an activity remaining of 111%. In the case of `COc1cc(/C=C/C(=O)N2CCC=CC2=O)cc(OC)c1OC`, the activity remaining is reported as 95.4%. Work on `C1CNCCN1` yielded an activity remaining of 120%. Work on `c1ccc(CC2=NCCN2)cc1` yielded an activity remaining of 118%. For `O=C(/C=C/C=C/c1ccc2c(c1)OCO2)N1CCCCC1`, the activity remaining was 104%. With `CC(=O)N(O)CCCCCNC(=O)CCC(=O)N(O)CCCCCNC(=O)CCC(=O)N(O)CCCCCN` the activity remaining was 117%. In the case of `O=c1ccc2ccccc2o1`, the activity remaining is reported as 124%. `CC(C)C1=CC2=CCC3[C@](C)(CCC[C@]3(C)C(=O)O)C2CC1` (stereo not given in full) showed an activity remaining of 94.8%. Molecule `NC(=O)N/N=C/c1ccc([N+](=O)[O-])o1` has an activity remaining of 94.6%. Molecule `CC(C)CCCC(C)[C@H]1CCC2C3CC[C@H]4CC(=O)CC[C@]4(C)C3CC[C@@]21C` (stereo not given in full) has an activity remaining of 102%. `CC(=O)OCC(=O)[C@@]12OC3(CCCC3)O[C@@H]1CC1C3CCC4=CC(=O)C=C[C@]4(C)[C@@]3(F)[C@@H](O)C[C@@]12C` (stereo not given in full) showed an activity remaining of 90.4%. `COc1ccc(-c2cc(=O)c3c(O)cc(OC)c(OC)c3o2)c(OC)c1` was tested, and the activity remaining was 94.3%. With `COc1cc([C@@H]2c3cc4c(cc3C(OC3O[C@@H]5COC(C)O[C@H]5[C@H](O)[C@H]3O)C3COC(=O)[C@@H]32)OCO4)cc(OC)c1O` (stereo not given in full) the activity remaining was 102%. `CC(=O)O[C@@H]1CC2C(C)(C)[C@H](O)CC[C@]2(C)C2CC[C@@]3(C)[C@H](c4ccoc4)OC(=O)C4OC43[C@@]21C` (stereo not given in full) was tested, and the activity remaining was 122%. With `COc1ccc(-c2coc3c(O)c(OC)ccc3c2=O)cc1` the activity remaining was 115%. `c1ccc2[nH]c(-c3cscn3)nc2c1` gave an activity remaining of 111%. `C/C(=C\CO)CC[C@H](C)CCC[C@H](C)CCCC(C)C` gave an activity remaining of 121%. Molecule `CC(C)C1CCC(C(=O)N[C@@H](Cc2ccccc2)C(=O)O)CC1` (stereo not given in full) has an activity remaining of 118%. Molecule `Clc1ccc(C(Cn2ccnc2)OCc2ccsc2Cl)c(Cl)c1` (stereo not given) has an activity remaining of 109%. `CC[C@H](C)C(=O)O[C@H]1CCC=C2C=C[C@H](C)C(CCC3C[C@@H](O)CC(=O)O3)[C@H]21` (stereo not given in full) showed an activity remaining of 102%. With `COC(=O)c1c(OC)cc2c(c1C)Oc1c(Cl)c(O)c(Cl)c(C)c1C(=O)O2` the activity remaining was 116%. `COc1ccc(-c2coc3cc(O)ccc3c2=O)cc1` showed an activity remaining of 109%. `O=C1CN(/N=C/c2ccc([N+](=O)[O-])o2)C(=O)N1` was tested, and the activity remaining was 78.3%. Molecule `COc1ccc2c(c1)CCC1C2CC[C@@]2(C)C1CC[C@@H]2O` (stereo not given in full) has an activity remaining of 111%. `OC[C@H]1OC([S-])[C@H](O)[C@@H](O)[C@@H]1O.[Au+]` (stereo not given in full) gave an activity remaining of 109%. `C#CCCCCCCCCCCCC(=O)CC(O)COC(C)=O` (stereo not given) showed an activity remaining of 122%. `COc1cc(O)cc(/C=C/c2ccccc2)c1` was tested, and the activity remaining was 104%. With `O=c1cc(-c2ccccc2)oc2cc(O)cc(O)c12` the activity remaining was 118% and 119%. With `COc1ccc(-c2cc(=O)c3c(OC)c(OC)c(OC)c(OC)c3o2)cc1OC` the activity remaining was 122%. `CC1(C)C=CC(=O)[C@@]2(C)C1CC(=O)[C@]1(C)C2CC[C@@]2(C)[C@H](c3ccoc3)OC(=O)C3OC321` (stereo not given in full) showed an activity remaining of 123%. In the case of `CC(=O)OC1CCC2C3CCc4cc(O)ccc4C3CCC12C` (stereo not given), the activity remaining is reported as 123%.
